Measured values from PubChem BioAssay (Tox21).
Values joined by “and” are separate entries in the source; they are usually repeats but may differ in a detail not shown here. Identical values can stand only once. Unmarked numbers belong to inactive results. Inconclusive results are not listed. Entries that show only a call come without a potency. Active and inactive are the calls of the source. Unless noted, the call rests on the fitted dose curve; in most records, active means well fitted curve in the direction sought with a large enough effect in the repeat runs; inconclusive means weak or mixed curves; inactive means no such curve, though single readings can be large; an effect the other way counts as inactive or inconclusive.

Experiments:
[1] = qHTS assay for small molecules that induce genotoxicity in human embryonic kidney cells expressing luciferase-tagged ATAD5 (AID 651632); further: nearly all actives have a fitted effect of over 15% in size
Outline: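 Luminescent reporter readout, HEK293T ATAD5-luc line: 16 hr drug exposure (37C, 5% CO2) followed by Amplite, 30 min RT.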

[2] = qHTS assay for small molecule agonists of the p53 signaling pathway - cell viability (AID 651633; calls by dose curve; further: nearly all actives have a fitted effect of over 30% in size; further: potency means the concentration at half of the fitted maximal effect)
Outline: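 p53RE-bla cells, seeded at 4,000 per well and rested 5 h at 37 C/5% CO2, received compounds in DMSO for 16 h at 37 C. CellTiter-Glo was then added, and luminescence was read after 30 min at room temperature to gauge cytotoxicity.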

[3] = qHTS assay for small molecules that induce genotoxicity in human embryonic kidney cells expressing luciferase-tagged ATAD5 - cell viability (AID 651634; calls by dose curve; further: nearly all actives have a fitted effect of over 25% in size; further: potency means the concentration at half of the fitted maximal effect)
Outline: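 Viability read: CellTiter-Fluor fluorescence, 30 min at 37C. Cells: HEK293T, luciferase-tagged ATAD5. Exposure: 15.5 hr, 37C, 5% CO2, compound or DMSO vehicle.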

[4] = qHTS assay for small molecule disruptors of the mitochondrial membrane potential - cell viability (AID 720634; calls by dose curve; further: nearly all actives have a fitted effect of over 20% in size; further: potency means the concentration at half of the fitted maximal effect)
Outline: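 HepG2, 1 hr compound, 37 C. ATP luminescence via CellTiter-Glo, 30 min RT, same well as m-MPI.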

[5] = qHTS assay for small molecule disruptors of the mitochondrial membrane potential (AID 720635); further: potency means the concentration at half of the fitted maximal effect
Outline: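 HepG2 cells (2,000/well) attached overnight at 37C, then took compound for 1 hr at 37C, 5% CO2. Mito-MPS dye was added for 30 min; fluorescence was read at 490/535 nm (monomers) and 540/590 nm (aggregates).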

[6] = qHTS assay to test for compound auto fluorescence at 590 nm (red) in HepG2 cells (AID 720674)
Outline: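 Rose Bengal sodium served as the red fluorophore standard. HepG2 monolayers (overnight attachment, MEM with 10% FBS) were exposed to test compounds for 1 hr at 37 C and read at Ex 540/Em 590 nm.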

[7] = qHTS assay to test for compound auto fluorescence at 535 nm (green) in HepG2 cells (AID 720675); further: potency means the concentration at half of the fitted maximal effect
[8] = qHTS assay to test for compound auto fluorescence at 460 nm (blue) in HEK293 cells (AID 720678)
Outline: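 Intrinsic compound fluorescence is recorded in live HEK293 cultures after overnight incubation at 37C, 5% CO2, using excitation 405 nm and emission 460 nm. Values are referenced to triamterene.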

[9] = qHTS assay to test for compound auto fluorescence at 535 nm (green) in HEK293 cells (AID 720680); further: potency means the concentration at half of the fitted maximal effect
[10] = qHTS assay to test for compound auto fluorescence at 460 nm (blue) in HEK293 cell free culture (AID 720681)
Outline: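 Test compounds were pinned into cell-free culture medium (DMEM with 10% FBS) and fluorescence was read directly at Ex/Em 405/460 nm. Signals were expressed as fluorescence equivalents of triamterene, with DMSO vehicle as control.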

[11] = qHTS assay to test for compound auto fluorescence at 535 nm (green) in HEK293 cell free culture (AID 720682); further: potency means the concentration at half of the fitted maximal effect
Outline: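 Green-label autofluorescence (485 nm excitation, 535 nm emission) measured on compound added to cell-free culture medium (DMEM, 10% FBS). Output is expressed relative to fluorescein.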

[12] = qHTS assay to test for compound auto fluorescence at 590 nm (red) in HEK293 cell free culture (AID 720683)
Outline: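 Tox21 10K library compounds were pinned into cell-free DMEM with 10% FBS and fluorescence was read at excitation 540 nm. Activity is expressed as Rose Bengal sodium equivalency.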

[13] = qHTS assay to test for compound auto fluorescence at 590 nm (red) in HepG2 cell free culture (AID 720684)
Outline: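 Measured in medium alone (MEM containing 10% FBS) following pintool addition of compound; emission at 590 nm with 540 nm excitation, referenced to Rose Bengal sodium.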

[14] = qHTS assay to test for compound auto fluorescence at 460 nm (blue) in HepG2 cell free culture (AID 720685)
Outline: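 Compound (23 nL) or DMSO pinned into cell-free MEM with 10% FBS; blue fluorescence read at 405/460 nm excitation/emission, expressed as auto-fluorescence equivalency to triamterene.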

[15] = qHTS assay to test for compound auto fluorescence at 535 nm (green) in HepG2 cell free culture (AID 720686); further: potency means the concentration at half of the fitted maximal effect
[16] = qHTS assay to test for compound auto fluorescence at 460 nm (blue) in HepG2 cells (AID 720687)
Outline: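 Cells (2,000/well in MEM with 10% FBS) attached overnight at 37 C, then were exposed to compound or DMSO for 1 hr at 37 C, 5% CO2. Fluorescence read at Ex/Em 405/460 nm, expressed as triamterene-equivalent signal.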

[17] = qHTS assay to test for compound auto fluorescence at 590 nm (red) in HEK293 cells (AID 720679)
Outline: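 Red autofluorescence, HEK293 cells: 2,000 cells/well; attach 4-5 hr 37C; add 23 nL cpd or DMSO; incubate o/n 37C 5% CO2; read Ex540/Em590; Rose Bengal sodium reference.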

[18] = biological target: Glucocorticoid receptor (Homo sapiens) (UniProt P04150); experiment: qHTS assay to identify small molecule agonists of the glucocorticoid receptor (GR) signaling pathway (AID 720691; active means well fitted activation curve with a large enough effect in the signal ratio in the repeat runs, not every such curve was filed as active; the % refers to the signal ratio)
Outline: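 qHTS in GR-bla HeLa cells: 4 h settling at 37 C/5% CO2, 18 h compound incubation at 37 C, 2 h LiveBLAzer B/G FRET substrate at room temperature, fluorescence intensity measured.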

[19] = biological target: Glucocorticoid receptor (Homo sapiens) (UniProt P04150); experiment: qHTS assay to identify small molecule antagonists of the glucocorticoid receptor (GR) signaling pathway (AID 720692; active means well fitted inhibition curve with a large enough effect in the signal ratio in the repeat runs, not every such curve was filed as active; the % refers to the signal ratio)
Outline: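 Inhibition of glucocorticoid signalling is measured in HeLa cells with a GRE-controlled beta-lactamase reporter; cells are co-treated with compound and 5 nM dexamethasone (final) for 18 h before FRET substrate readout.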
Tags describe the fitted curve by direction and shape or compound fluorescence and quenching.

Glucocorticoid receptor (Homo sapiens), sequence (P04150 whole entry, looked up): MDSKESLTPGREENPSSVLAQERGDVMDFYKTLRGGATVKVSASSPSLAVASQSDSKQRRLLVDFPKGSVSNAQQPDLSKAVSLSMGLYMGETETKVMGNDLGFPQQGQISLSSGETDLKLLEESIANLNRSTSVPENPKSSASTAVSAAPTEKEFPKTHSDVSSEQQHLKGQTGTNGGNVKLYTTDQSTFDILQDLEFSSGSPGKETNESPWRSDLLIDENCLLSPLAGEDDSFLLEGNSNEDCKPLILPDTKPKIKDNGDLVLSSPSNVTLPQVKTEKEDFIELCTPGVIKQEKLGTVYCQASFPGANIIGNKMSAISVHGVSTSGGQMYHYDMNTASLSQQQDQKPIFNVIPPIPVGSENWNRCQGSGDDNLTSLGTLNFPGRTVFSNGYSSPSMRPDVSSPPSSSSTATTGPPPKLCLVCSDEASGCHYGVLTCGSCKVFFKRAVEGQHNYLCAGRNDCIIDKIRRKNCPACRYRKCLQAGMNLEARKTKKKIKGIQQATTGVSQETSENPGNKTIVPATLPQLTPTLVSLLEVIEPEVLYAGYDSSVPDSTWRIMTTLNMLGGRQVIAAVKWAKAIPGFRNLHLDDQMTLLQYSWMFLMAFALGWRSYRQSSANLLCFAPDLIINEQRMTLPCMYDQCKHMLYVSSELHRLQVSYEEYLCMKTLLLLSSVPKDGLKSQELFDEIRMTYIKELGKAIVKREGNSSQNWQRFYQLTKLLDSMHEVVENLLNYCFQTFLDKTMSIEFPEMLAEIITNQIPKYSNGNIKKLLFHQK

CCCCCCCCCCCCCC[N+](C)(C)Cc1ccccc1
Potency [1]: inactive
Potency [2]: 23.7 µM (active) and 69.6 µM (active)
Potency [3]: 69.6 µM (active)
Potency [4]: 62.1 µM (active)
Potency [5]: 11.9 µM (active) and 27.7 µM (active)
Potency [6]: inactive
Potency [7]: inactive
Potency [8]: inactive
Potency [9]: inactive
Potency [10]: inactive
Potency [11]: inactive
Potency [12]: inactive
Potency [13]: inactive
Potency [14]: inactive
Potency [15]: inactive
Potency [16]: inactive

O=C(O)c1cc(-c2ccc(F)cc2F)ccc1O
Potency [1]: inactive
Potency [2]: inactive
Potency [3]: inactive
Potency [4]: inactive
fluorescence, relative to Rose Bengal [6]: 0.164% [at 18.6 µM]
fluorescence, % of fluorescein control [7]: -0.0913% [at 18.6 µM]
fluorescence, % of triamterene [8]: -0.0352% [at 18.6 µM]
fluorescence, % of fluorescent control [17]: -0.141% [at 18.6 µM]
fluorescence, % of fluorescein [9]: 0.0391% [at 18.6 µM]
fluorescence, % of fluorescent control [10]: 0.0528% [at 18.6 µM]
activity change [11]: -0.026% [at 18.6 µM, active compounds read high]
fluorescence, % of fluorescent control [12]: -0.0186% [at 18.6 µM]
fluorescence, % of fluorescent control [14]: -0.0315% [at 18.6 µM]
fluorescence, % of fluorescein control [15]: -0.0114% [at 18.6 µM]
fluorescence, % of fluorescent control [16]: -0.098% [at 18.6 µM]
Potency [18]: inactive

OCC(F)(F)F
Potency [1]: inactive
Potency [2]: inactive
Potency [3]: inactive
Potency [4]: inactive
Potency [6]: inactive
Potency [7]: inactive
Potency [8]: inactive
Potency [17]: inactive
Potency [9]: inactive
Potency [10]: inactive
Potency [11]: inactive
Potency [12]: inactive
Potency [13]: inactive
Potency [14]: inactive
Potency [15]: inactive
Potency [18]: inactive
Potency [19]: inactive

O=C1OC2(c3ccc(O)cc3Oc3cc(O)ccc32)c2ccc(N=C=S)cc21
Potency [1]: inactive
Potency [2]: inactive
Potency [3]: inactive
Potency [4]: inactive
Potency [6]: inactive
Potency [7]: 39.8 µM (active)
Potency [8]: inactive
Potency [9]: 39.8 µM [fluorescent] (active)
Potency [10]: inactive
Potency [11]: 39.8 µM [fluorescent] (active)
Potency [12]: inactive
Potency [13]: inactive
Potency [14]: inactive
Potency [15]: 35.5 µM [fluorescent] (active)
Potency [16]: inactive
Potency [18]: inactive
Potency [19]: inactive

CCCCCC/C=C\CCCCCCCC(=O)O
Potency [1]: inactive
Potency [2]: inactive
Potency [3]: inactive
Potency [4]: inactive
Potency [6]: inactive
Potency [7]: inactive
Potency [8]: inactive
Potency [17]: inactive
Potency [9]: inactive
Potency [10]: inactive
Potency [11]: inactive
Potency [12]: inactive
Potency [13]: inactive
Potency [14]: inactive
Potency [15]: inactive
Potency [16]: inactive

CN(C)c1ccc(C(=C2C=CC(=[N+](C)C)C=C2)c2ccc(N(C)C)cc2)cc1
Potency [1]: inactive
Potency [2]: 10.6 µM (active) and 9.64 µM (active) and 30.6 µM (active)
Potency [3]: 11.9 µM (active) and 21.6 µM (active) and 24.3 µM (active)
Potency [4]: 54.2 µM (active)
Potency [6]: inactive
Potency [7]: inactive
Potency [8]: inactive
Potency [17]: inactive
Potency [9]: inactive
Potency [10]: inactive
Potency [11]: inactive
Potency [12]: inactive
Potency [13]: inactive
Potency [14]: inactive
Potency [15]: inactive
Potency [16]: inactive
Potency [18]: inactive

Cc1cccc(C(=O)O)c1O
Potency [1]: inactive
Potency [2]: inactive
Potency [3]: inactive
Potency [4]: inactive
Potency [6]: inactive
Potency [7]: inactive
Potency [8]: inactive
Potency [17]: inactive
Potency [9]: inactive
Potency [10]: inactive
Potency [11]: inactive
Potency [12]: inactive
Potency [13]: inactive
Potency [14]: inactive
Potency [15]: inactive
Potency [16]: inactive
Potency [18]: inactive
